Laboratory results as given in PMC4336329 (PLoS ONE, 2015).
About 14,000 (4.5%) of roughly 310,000 compounds showed an effect of 50% or more. Effects have a minus sign here. For the sample, strong results were picked, then their nearest neighbours and some compounds at random.

The molecules below were run against human ether-à-go-go-related gene (hERG) potassium channel (human, UniProt Q12809) (assay: primary screen, population patch clamp on CHO cells stably expressing hERG; higher = less effect of the substance).
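Also: peak tail current of the secondary pulse compared with the same well before compound.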

Sequence of human ether-à-go-go-related gene (hERG) potassium channel (Q12809 whole entry, looked up): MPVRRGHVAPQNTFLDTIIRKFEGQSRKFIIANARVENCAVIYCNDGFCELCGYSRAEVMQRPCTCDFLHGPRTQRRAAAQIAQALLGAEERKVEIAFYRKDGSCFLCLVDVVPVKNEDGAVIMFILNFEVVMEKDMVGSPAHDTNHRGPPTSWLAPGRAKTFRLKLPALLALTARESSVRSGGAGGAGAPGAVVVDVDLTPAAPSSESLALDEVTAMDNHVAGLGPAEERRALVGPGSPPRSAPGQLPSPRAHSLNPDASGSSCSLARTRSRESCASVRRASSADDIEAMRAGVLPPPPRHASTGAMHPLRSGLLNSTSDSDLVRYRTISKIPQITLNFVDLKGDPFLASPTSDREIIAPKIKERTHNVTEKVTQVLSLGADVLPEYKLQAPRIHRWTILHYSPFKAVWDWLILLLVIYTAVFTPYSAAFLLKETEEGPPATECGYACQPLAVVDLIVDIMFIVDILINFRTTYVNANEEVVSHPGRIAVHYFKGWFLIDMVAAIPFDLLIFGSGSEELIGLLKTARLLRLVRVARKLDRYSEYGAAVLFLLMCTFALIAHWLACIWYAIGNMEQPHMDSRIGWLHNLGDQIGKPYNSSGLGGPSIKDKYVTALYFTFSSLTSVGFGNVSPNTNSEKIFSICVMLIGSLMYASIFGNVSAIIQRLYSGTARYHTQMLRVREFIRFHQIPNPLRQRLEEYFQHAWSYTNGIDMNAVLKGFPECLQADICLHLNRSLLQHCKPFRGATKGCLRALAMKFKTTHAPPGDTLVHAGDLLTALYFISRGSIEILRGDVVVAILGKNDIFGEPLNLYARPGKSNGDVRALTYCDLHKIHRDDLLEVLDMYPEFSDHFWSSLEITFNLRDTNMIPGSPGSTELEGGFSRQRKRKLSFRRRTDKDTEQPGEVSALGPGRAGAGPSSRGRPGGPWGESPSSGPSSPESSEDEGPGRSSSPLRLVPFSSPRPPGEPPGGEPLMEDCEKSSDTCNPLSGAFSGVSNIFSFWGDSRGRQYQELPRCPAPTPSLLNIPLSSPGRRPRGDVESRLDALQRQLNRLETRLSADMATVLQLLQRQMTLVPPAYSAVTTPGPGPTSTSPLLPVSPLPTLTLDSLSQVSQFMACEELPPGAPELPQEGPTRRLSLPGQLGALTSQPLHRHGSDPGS

| Compound | hERG current change (%, negative = inhibition) at 10uM [%] |
| --- | --- |
| CCc1ccccc1NC(=S)N(CCCN1CCOCC1)Cc1ccccn1 | -25.8 |
| CCOC(=O)N1CCN(C(=O)c2cc(-c3ccc(F)cc3)[nH]c2C)CC1 | -72.3 |
| COc1ccccc1N1CCN(CCN(C(=O)C2CCCCC2)c2ccccn2)CC1.O=C(O)/C=C\C(=O)O | -27.4 |
| CNC(=O)c1c(NC(=O)CCS(=O)(=O)c2ccccc2)sc(C)c1C | 0.0126 |
| CC(C)Cn1c(N)c(C(=O)COC(=O)c2ccc([N+](=O)[O-])o2)c(=O)n(C)c1=O | -69.5 |
| O=c1c2ccccc2nc(-c2ccccc2)n1-c1ccccc1O | 16.1 |
| CCOC(=O)N1C2=NC(C(=O)OC)=C(C(=O)OC)[C@@H]3N(C)c4ccc(OC)cc4[C@]23C[C@H]1C(=O)OC | 6.52 |
| Cc1sc2ncn(CC(=O)NCCCC(=O)N3CCN(Cc4ccc5c(c4)OCO5)CC3)c(=O)c2c1C | -6.94 |
| COc1ccc(N2CCN(C3CCCN(Cc4cccc(OC)c4)C3)CC2)cc1 (stereo not shown) | -64.4 |
| COc1ccc(Nc2c3c(nc4ccccc24)CCCC3)cc1OC | -73.2 |
| O=C(NCC(c1cccnc1)N1CCN(c2ccc(F)cc2)CC1)c1ccco1 (stereo not shown) | -47.7 |
| O=C(Nc1ncc(Cc2cccc(Cl)c2)s1)c1ccc([N+](=O)[O-])cc1 | 10.6 |
| COc1ccccc1CNC(=O)c1cc(-c2ccccc2C)nn1CC1CC(c2cccnc2)=NO1 (stereo not shown) | -2.89 |
| O=C(O)c1cccc(Cn2c(Cl)c(/C=N/NC(=O)c3ccccc3O)sc2=O)c1 | 12.6 |
| O=C(NCCN1CCN(C(=O)c2cccc(Br)c2)CC1)C(=O)NCc1ccccc1 | -70 |
| COC(=O)c1cc2c(ccn2-c2ccc(F)cc2)n1Cc1cccc(OC)c1 | 0.0373 |
| CN1CCN(CCOC2c3ccccc3CSc3ccc(Cl)cc32)CC1.O=C(O)/C=C\C(=O)O (stereo not shown) | -57.2 |
| O=C(NC(CC(=O)N1CCN(c2ccccc2)CC1)c1ccccc1)c1ccccc1Cl (stereo not shown) | -46.8 |
| Cc1ccc(CNC(=O)CCC2CCCN(Cc3ccc4cccc(F)c4n3)C2)o1 (stereo not shown) | -52.1 |
| COc1ccccc1N1CCN(C2CCCN(Cc3c(F)cccc3F)C2)CC1 (stereo not shown) | -16.3 |
| COc1ccc2nc(C)cc(N3CCC(C(N)=O)CC3)c2c1 | -33.7 |
| COC(=O)C(NC(=O)c1ccc(OC)cc1)(Nc1ncc(S(=O)(=O)c2ccc([N+](=O)[O-])cc2)s1)C(F)(F)F (stereo not shown) | -5.41 |

| Compound | hERG current change (%, negative = inhibition) at 10uM [%] |
| --- | --- |
| Cc1ccc(-n2nnnc2SCC(=O)NCC2(N3CCCCC3)CCCCC2)c(C)c1 | -284 |
| O=C(c1ccc(NS(=O)(=O)c2ccccc2)cc1)N1CCN(Cc2ccc3c(c2)OCO3)CC1 | -63.8 |
| CCN1CCN(c2ccc(S(=O)(=O)N3CCCCC3)cc2NC(=O)c2cccc(C(F)(F)F)c2)CC1 | -46.7 |
| Cc1nc2c(C)cccn2c1/C(O)=C1\C(=O)C(=O)N(CCN(C)C)C1c1ccncc1 (stereo not shown) | 4.49 |
| COc1cccc(-c2nn[nH]n2)c1O | 9.02 |
| C=CCn1c(SCC(=O)NC2CCCCC2)nnc1-c1ccc(OC)cc1 | -12 |
| O=C(O)C1CCCN(S(=O)(=O)c2cccs2)C1 (stereo not shown) | 4.67 |
| Cc1ccc(-n2ncc3c2CC(C)(C)CC3NC(=O)CCN2CCCO2)cc1 (stereo not shown) | -37.7 |
| COc1ccc(N2CCN(C(c3ccc4ncccc4c3)c3nnnn3C(C)(C)C)CC2)cc1 (stereo not shown) | -52.1 |
| CCOc1ccc2nc(SCC(=O)c3ccc(O)cc3O)sc2c1 | 14.5 |
| C/C=C/c1ccc(OCCN2CCc3ccccc3C2)c(OC)c1 | -77.7 |
| CCN(C(=S)Nc1ccc(OC(F)F)cc1)C1CCCCC1 | -22.8 |
| Cc1ccc(NC(=O)CCN2CCN(C)CC2)cc1.Cl | 10.6 |
| CCCOc1ccc(C(C)(O)CN2CCOCC2)cc1 (stereo not shown) | 15.6 |
| Oc1cccc(C2c3[nH]c4ccccc4c3CCN2Cc2cnn(-c3ccccc3)c2)c1 (stereo not shown) | -35.3 |
| COc1cccc(OCCOc2ccc(/C=C3\C(=N)N4N=C(S(C)(=O)=O)SC4=NC3=O)cc2OC)c1 | 23.4 |
| CCN(c1ccc(NS(=O)(=O)c2cc(Cl)ccc2Cl)cc1)C(C)C | -0.282 |
| Cc1ccc(S(=O)(=O)N2CCN(C(=O)COC(=O)CSc3cc(C)ccc3C)CC2)c(C)c1 | -6.13 |
| CCCOc1cccc(NC(=O)c2c(-c3ccccc3)noc2C)c1 | -8.81 |
| COc1ccc(-c2ccoc2)cc1[C@H]1[C@H]2C=CC[C@@H](C)[C@@H]2C(=O)N1Cc1ccccc1 | 1.85 |
| COc1ccc(C(C)=O)cc1CN1C(=O)NC2(CCCCCC2)C1=O | -3.9 |
